Screens as filed in PubChem BioAssay.
NS1 inh: blocks influenza NS1 protein function; Potency, µM (series often up to 46.1 µM), for the others: top-dose activity, positive = more growth; 0.4% of 270,000 active; calls by dose curve; also: potency is read from the fitted curve at half-maximal effect; actives are rising curves; nearly all actives have a fitted effect of over 50% in size
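A cell-based growth assay was used: compounds that relieve NS1-induced slow growth of budding yeast raise OD600. Assay medium was yeast nitrogen base with ammonium sulphate and -URA supplement, pH 6.0, with 2% galactose.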
Pf growth 96h: P. falciparum growth inhibition at 96 hour, primary screen for plastid delayed-death inhibitors; P. falciparum luciferase reporter growth, 96 h; Potency, µM (highest dose often 28.7 µM), without a hit: at the highest dose activity change, negative = inhibition, actives largely listed as inhibitors; 6.9% of 320,000 active; AID 504834; also: potency is read from the fitted curve at half-maximal effect; % is scaled to controls: 0 for no effect and ±100 for the full control effect
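Readout is luminescence from an integrated firefly luciferase in P. falciparum. Red cells, 2% hematocrit and 0.05% parasitemia final, were cultured with compound through two parasite generations (96 hours) at 37 C, 5% CO2.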
Pf growth 48h: inhibits P. falciparum growth in the first generation, 48 h. P. falciparum luciferase growth in erythrocytes, 48 h. Potency, µM (doses to about 28.7 µM), without a hit: at the top dose activity change, negative = inhibition, usual class: inhibitors. 5.9% of 310,000 active. AID 504832; also: potency is read from the fitted curve at half-maximal effect; % is scaled to controls: 0 for no effect and ±100 for the full control effect
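Compounds are pin-transferred into medium, infected erythrocytes (2% hematocrit, 0.1% parasitemia final) are added, and plates sit one parasite generation at 37 C in 5% CO2. Detection reagent is then added and luminescence measured.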
Cycloheximide cs: affects cycloheximide protein synthesis inhibition readout, counter-screen; cell reporter, cycloheximide protein synthesis inhibition counterscreen; max response, %; 12% of 300,000 active; AID 2314; in the data active = max response mostly above about 13%, no sharp cut-off; inactive = mostly below about 14%; also: read at 38.3 µM for the half of the compounds with a filed dose; 0% is about no effect
Shiga inhibitor: inhibitors of Shiga toxin in Vero cells. Vero cells, Shiga toxin protein synthesis inhibition reporter. inhibition, % at 38.7 µM. 9.2% of 290,000 active. AID 2315; in the data active = inhibition mostly above about 28%, no sharp cut-off; inactive = mostly below about 43%; also: 0% is about no effect
* marks the source's active call; other numbers are inactive results; ? = inconclusive; . = not tested or not shown. Sampled rows, rich in hits. Any-hit rate of the full collection: about 21%. Unless noted, calls follow the shape of the dose curve; as a rule, active = well fitted inhibition curve with a large enough effect; inconclusive = small, poorly fitted or top-dose-only effect, or another doubt; inactive = no such curve, though single readings can be large or run the other way.

SMILES | NS1 inh | Pf growth 96h | Pf growth 48h | Cycloheximide cs | Shiga inhibitor
O=S(=O)(NCc1ccccn1)c1ccccc1 | -2% | 43% | . | -5 | 20
CCOc1ccc(/C=C2\SC(=S)N(CC(=O)N(CCO)C(C)(C)C)C2=O)cc1 | 4% | 13% | 0% | 1 | 10
COc1ccccc1CC(NC(C)=O)C(=O)NC1CCN(C(=O)c2ccc([N+](=O)[O-])cc2)CC1 (stereo unspecified) | -5% | 6.6µM* | 0% | -7 | -6
CCn1cc(C(=O)Nc2cccc(C)c2)c(=O)c2ccc(C)nc21 | . | 56% | 9% | -1 | 27
NNCc1cccc(O)c1 | -15% | ? | ? | 35* | 102*
CCC(=O)Nc1nnc(SCC(=O)c2ccc3c(c2)Cc2ccccc2-3)s1 | 9% | -3% | 40% | -2 | -7
S=C(NCCCN1CCOCC1)N1CCN(c2nc(-c3ccccc3)cs2)CC1 | 6% | 63% | ? | 2 | 10
COc1ccccc1NS(=O)(=O)c1cccc(N=C2N=C(N)c3ccccc32)c1 | 11% | -5% | -4% | -1 | -8
CN1C(=O)/C(=C\N2CCc3ccccc32)C(=O)NC1=S | 18% | 9.3µM* | 24% | 13* | 14
C=CCN1C(=O)C(O)(CC(=O)c2ccc(OC)cc2OC)c2cc(Br)ccc21 (stereo unspecified) | -13% | -1% | 12µM* | -3 | 9
COC(=O)c1sccc1NC(=O)Nc1ccc(C)c(C)c1 | -65% | -8% | 184% | 41* | 72*
c1ccc2c(c1)nc(N1CCN(C3CCCCC3)CC1)c1nnnn12 | -3% | 8% | 35% | 2 | 20
Cc1nc2ccccc2c(=O)n1/N=C/c1ccc(F)cc1 | -4% | ? | 30% | -1 | -3
COc1ccc(S(=O)(=O)NCc2cccs2)cc1 | 10% | -15% | . | 5 | 6
COc1ccccc1NC(=O)c1cc(C(=O)Nc2ccccc2OC)cc([N+](=O)[O-])c1 | -2% | 0% | 22% | -5 | -2
COc1ccc2oc(C(=O)OCC(=O)N3CCN(S(=O)(=O)c4ccccc4)CC3)c(C)c2c1 | . | -6% | ? | . | .
Cc1ccnc(NC(=O)C2CCCN(S(=O)(=O)c3cnc[nH]3)C2)c1 (stereo unspecified) | -11% | ? | 0% | 21 | -5
CC1CCN(S(=O)(=O)c2ccc3c(c2)oc(=O)n3CC(=O)NCc2ccc3c(c2)OCO3)CC1 | -93% | ? | . | -10 | -18
CCOC(=O)c1ccc(S(=O)(=O)NNC(=O)COc2ccccc2C)cc1 | 12% | ? | 20% | -4 | -4
COc1ccc(NC(=O)C2CCN(C(=O)c3ccc(OC)cc3)CC2)cc1 | -6% | ? | . | 0 | 1
CCc1cc2c(COC(=O)c3cc(S(=O)(=O)N4CCOCC4)ccc3F)cc(=O)oc2cc1O | . | 15µM* | ? | . | .
O=C(CCN1CCOCC1)c1ccc2c(c1)OCCO2 | -31% | 16% | -8% | 1 | 14
O=C(NCc1ccco1)c1ccc(Cl)c(S(=O)(=O)N2CCc3ccccc32)c1 | 13% | ? | ? | 17* | 12
Cc1ccccc1C(=O)Nc1ccc2c(c1)OCO2 | -16% | . | 194% | 30* | 70
COCCCn1c(=O)c2ccccc2n(CC(=O)Nc2ccc3c(c2)OCCO3)c1=O | 18% | 51% | ? | -4 | -8
SMILES | NS1 inh | Pf growth 96h | Pf growth 48h | Cycloheximide cs | Shiga inhibitor
Cc1ccnc(N=Cc2c(O)ccc3oc4c(c23)CCCC4)c1 | -7% | 31% | 8% | 26* | 8
COc1cc2sc(NC(=O)c3ccco3)nc2cc1Cl | -4% | 26% | 103% | 45* | 102*
COc1ccc(C)cc1NC(=O)NC1CCCc2ccccc21 (stereo unspecified) | 6% | 16% | 12µM* | -4 | -3
C=C1C(=O)O[C@H]2C1CC[C@@](C)(O)C13C=CC(C)(C21)C1(C3)C(=O)O[C@@H]2C3C(C)=CCC3[C@](C)(O)C[C@H](OC(C)=O)C21 (stereo partly specified) | -3% | ? | -7% | 12* | 34*
CCCCNc1ncnc2c1cnn2-c1ccccc1 | -99% | 12µM* | 117% | 61* | 92*
NC(=O)COC(=O)c1ccc(-c2ccc(O)cc2)cc1 | 3% | 54% | 91% | 9 | 17
O=C(Nc1cnn(Cc2ccc(F)cc2)c1)c1cc2nc(-c3ccco3)cc(C(F)(F)F)n2n1 | -2% | 10µM* | 7% | -7 | -18
COCCn1c(N)c(N(Cc2ccccc2)C(=O)C2=COCCO2)c(=O)[nH]c1=O | 8% | -14% | 110% | -1 | -5
CN(C)C(=O)Cn1cnc2c(cnn2-c2ccc(F)cc2)c1=O | -3% | 42% | 46% | -4 | -12
CCCN(CCC)S(=O)(=O)c1cc(Br)cc2c1N(C(=O)CC)CC2 | -105% | ? | 1µM* | 1 | -2
CCc1ccc(CCC(=O)Nc2ccc(C(C)=O)cc2)o1 | 1% | 6% | ? | 8 | 29
COc1cc(/C=N/NC(=O)c2cccc(N3CCCC3=O)c2)ccc1O | -1% | ? | -2% | 24* | 46
S=C(c1ccc(OCc2ccccc2)cc1)N1CCCC1 | -16% | -10% | 35% | 21* | 39*
O=C(NCCC(=O)N1CCc2ccccc21)c1ccco1 | 5% | 34% | 78% | 30* | 76*
O=C(CN1CCN(CCN2C(=O)c3cccc4cccc(c34)C2=O)CC1)c1ccc(Cl)cc1 | 12% | ? | ? | 1 | -9
Cc1cccc(N2CCN(C(=O)NCc3ccc(F)cc3)CC2)c1C | -28% | ? | ? | -3 | -8
CC(=O)N/C(=C\c1ccc(F)cc1)C(=O)NC(Cc1c[nH]c2ccccc12)C(=O)O (stereo unspecified) | 7% | -40% | 9% | -4 | -3
Nc1n[nH]c(N)c1N=Nc1ccc(Cl)cc1 | ? | 6% | 61% | 47* | 20
CCCN(CC(=O)Nc1ccccc1OC)C(=O)c1ccc2ncsc2c1 | . | -28% | ? | . | .
COc1cccc(/C(C#N)=C/c2c(-c3ccc(Cl)cc3)nc3c(C)cccn23)c1 | -4% | ? | 1.3µM* | -1 | 5
Fc1ccc(COc2ccc(C(=S)N3CCCC3)cc2)cc1 | -19% | ? | 37% | 53* | 59*
Cc1cc(C(=O)N/N=C/c2ccc[nH]2)n[nH]1 | -5% | 50% | 84% | 16* | 36*
Cc1c(C(=O)NCC2COc3ccccc3O2)oc2ccc(S(=O)(=O)N3CCOCC3)cc12 (stereo unspecified) | -46% | 22% | ? | -2 | -8
CCCNC(=O)Cn1c(=O)/c(=C\c2ccc(-c3ccc([N+](=O)[O-])cc3)o2)s/c1=C\C(=O)C(C)(C)C | 28% | ? | 9.3µM* | -1 | 2
Cc1nc2nc(SCc3ccccc3)[nH]n2c(=O)c1C | 0% | -6% | ? | 1 | 30
